In PubChem BioAssay:
For part of these data: Results with a measured potency or affinity are listed apart. Calls of active or inactive are those of the source.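 The calls were made as follows, unless noted: active = primary screen hit whose fluorescence ratio, in both repeats, exceeds the weak agonist control mean by 3 SD; inactive = the rest.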

What was measured:
[1] = tested on: TRPC4 beta (transient receptor potential cation channel C4), mouse; experiment: activators of mouse TRPC4 channel, confirmation, cell-based, Fluo4 calcium, HEK293 TRPC4beta/mu-opioid, duplicates, 10 µM (AID 2426;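 active = fluorescence ratio normalized to control raised more than 50% in primary screen plus both repeat runs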;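 as to activation: percent rise of integrated ratio over buffer wells lacking compound which define 0%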); conditions: Fluo4 calcium fluorescence, at 10 µM; hits give high values
[2] = tested on: transient receptor potential cation channel C4 beta (TRPC4), mouse; experiment: activators of mouse TRPC4 channel, confirmation, cell-based, second round, Fluo4, HEK293 TRPC4beta/mu-opioid, 1 µM (AID 2461;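 active = primary screen active and over 50% activation in each of two duplicate runs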); conditions: Fluo4 calcium fluorescence, at 1 µM; hits give high values
[3] = tested on: TRPC4 (transient receptor potential cation channel C4 beta), mouse; experiment: positive allosteric modulators of mouse TRPC4, confirmation, cell-based, second round, Fluo-4, HEK293 TRPC4beta/mu-opioid, 1 µM (AID 2554); conditions: DAMGO EC20, Fluo-4 calcium flux, at 1 µM; hits give high values
[4] = tested on: TRPC4 beta (transient receptor potential cation channel C4), mouse; experiment: positive allosteric modulators of mouse TRPC4, confirmation, cell-based, Fluo-4, HEK293 TRPC4beta/mu-opioid (AID 2555;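 active = primary screen hit whose calcium fluorescence ratio, in both repeats, exceeds the weak agonist control mean by 3 SD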); conditions: DAMGO EC20, Fluo-4 calcium flux, at 10 µM; hits give high values
[5] = molecular target: Short transient receptor potential channel 4 (Mus musculus) (UniProt Q9QUQ5); experiment: inhibitors of mouse TRPC4 channel, confirmation, cell-based, Fluo4, HEK293 TRPC4beta/mu-opioid (AID 2636;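 active = calcium signal cut by more than 3 SD below the full-agonist control yet still positive, in both repeats and the earlier primary screen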); conditions: DAMGO, Fluo4 calcium flux, at 10 µM; hits give high values
[6] = molecular target: Short transient receptor potential channel 4 (Mus musculus) (UniProt Q9QUQ5); experiment: inhibitors of mouse TRPC4 channel, confirmation, cell-based, second round, Fluo4, HEK293 TRPC4beta/mu-opioid, 1 µM (AID 2637;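 active = calcium signal ratio cut to more than 3 SD under the fully stimulated control mean yet still positive, in both repeats and the primary screen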); conditions: Fluo4 calcium flux, DAMGO, at 1 µM; hits give high values
[7] = molecular target: Short transient receptor potential channel 4 (Mus musculus) (UniProt Q9QUQ5); experiment: mouse TRPC4 channel activators, dose response, cell-based, HEK293 TRPC4/mu-opioid, Fluo-4 calcium (AID 434937;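 active = primary screen activator hit with a dose response curve and TRPC4 channel activation at any tested dose; inactive = no activation, no dose response, or not a primary hit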)
[8] = molecular target: Short transient receptor potential channel 4 (Mus musculus) (UniProt Q9QUQ5); experiment: TRPC4 positive allosteric modulators, dose response, cell-based, HEK293 TRPC4/mu-opioid, Fluo-4 calcium, EC20 DAMGO (AID 434941;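 active = earlier screen potentiator hit that boosts the TRPC4 ion channel at some dose, with a dose response; inactive = no potentiation, no dose response, or not a prior hit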;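 also: calcium entry triggered by an EC20 dose of DAMGO at the co-expressed mu-opioid receptor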)
[9] = molecular target: Short transient receptor potential channel 4 (Mus musculus) (UniProt Q9QUQ5); experiment: mouse TRPC4 channel inhibitors, dose response, cell-based, HEK293 TRPC4/mu-opioid, Fluo-4 calcium (AID 434942;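 active = primary screen inhibitor hit that blocks the TRPC4 channel at some tested dose, yielding a dose curve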)
[10] = molecular target: Short transient receptor potential channel 6 (Mus musculus) (UniProt Q61143); experiment: inhibition of mouse TRPC6 channel, confirmation, selectivity assay for TRPC4 inhibitor project, cell-based, HEK293, membrane potential dye, duplicate (AID 434948;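 active = active in primary screen and both duplicates, each dropping signal beyond three positive-control SD with fluorescence still positive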); conditions: HEK293 TRPC6, membrane potential dye fluorescence, at 10 µM, stimulated with maximal-effect acetylcholine; hits give high values
[11] = molecular target: Short transient receptor potential channel 6 (Mus musculus) (UniProt Q61143); experiment: activation of mouse TRPC6 channel, confirmation, selectivity assay for TRPC4 activator project, cell-based, HEK293, membrane potential dye, duplicate (AID 434950;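 active = membrane potential signal rise above negative control mean plus 3 SD in both duplicates, also active in the earlier TRPC4 screen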;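 as to activation: 0% = buffer only wells and 100% = acetylcholine maximal-effect wells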); conditions: HEK293 TRPC6, membrane potential fluorescence, at 10 µM; hits give high values
[12] = molecular target: Short transient receptor potential channel 6 (Mus musculus) (UniProt Q61143); experiment: TRPC6 potentiation by TRPC4 potentiator hits, confirmation, selectivity assay for TRPC4 potentiator project, HEK293 cells, membrane potential dye, duplicate (AID 434952;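 active = compound raising the membrane signal above positive-control mean plus 3 SD in both repeats, and a primary screen hit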); conditions: HEK293 TRPC6, membrane potential dye fluorescence, at 10 µM, maximal acetylcholine added after compound; hits give high values
[13] = molecular target: Short transient receptor potential channel 4 (Mus musculus) (UniProt Q9QUQ5); experiment: calcium flux activators in TRPC4/5HT1a cells, counter-screen for TRPC4 activator project, cell-based, second counter screen, HEK293 TRPC4/5HT1a, Fluo-4 (AID 434977;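 active = calcium signal rise above buffer-control mean plus 5 SD in both duplicates, and also a hit in the primary screen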;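 as to activation: plate controls were assay buffer for no effect and maximal serotonin response for full effect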); conditions: Fluo-4 calcium flux, at 10 µM; hits give high values
[14] = calcium flux inhibitors in TRPC4/5HT1a cells, confirmation, counter-screen for TRPC4 inhibitor project, cell-based, second counter screen, HEK293 TRPC4/5HT1a, Fluo-4 (AID 434978;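 active = primary screen active whose calcium signal fell more than 3 SD beyond the full-serotonin control mean in both duplicate plates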;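 also: serotonin given first at submaximal then at maximal dose after compound preincubation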); conditions: Fluo-4 calcium flux, at 10 µM, serotonin added to trigger calcium flux; hits give high values
[15] = tested on: TRPC4 (mouse), co-expressed with 5HT1a in HEK293; experiment: calcium flux potentiators in TRPC4/5HT1a cells, confirmation, counter-screen for TRPC4 potentiator project, cell-based, second counter screen, HEK293 TRPC4/5HT1a, Fluo-4 (AID 434979;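 active = signal rise over 3 SD above mean of control wells given weak agonist, in both repeats and first screen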); conditions: Fluo-4 calcium flux, at 10 µM, serotonin added at its EC20 dose; hits give high values
[16] = calcium flux activation in mu-opioid HEK293 cells, confirmation, counter-screen for TRPC4 activator project, cell-based, HEK293 mu-opioid receptor line (AID 449723;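 active = hit in primary screen, with calcium signal over 5 SD above buffer well mean in both duplicates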;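 also: counter screen cells carry the mu-opioid receptor alone and lack TRPC4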); conditions: Fluo-4 calcium fluorescence, at 10 µM; hits give high values
[17] = calcium flux enhancement in mu-opioid HEK293 cells, confirmation, counter-screen for TRPC4 allosteric potentiator project, cell-based, HEK293 mu-opioid receptor line (AID 449724;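 active = calcium signal rise more than 3 SD above the low-dose agonist control mean, in both duplicate plates and the primary screen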); conditions: Fluo-4 calcium flux, at 10 µM, compound added before EC20 DAMGO stimulus; hits give high values

Chain of Short transient receptor potential channel 6 (Mus musculus) (Q61143 whole entry, looked up): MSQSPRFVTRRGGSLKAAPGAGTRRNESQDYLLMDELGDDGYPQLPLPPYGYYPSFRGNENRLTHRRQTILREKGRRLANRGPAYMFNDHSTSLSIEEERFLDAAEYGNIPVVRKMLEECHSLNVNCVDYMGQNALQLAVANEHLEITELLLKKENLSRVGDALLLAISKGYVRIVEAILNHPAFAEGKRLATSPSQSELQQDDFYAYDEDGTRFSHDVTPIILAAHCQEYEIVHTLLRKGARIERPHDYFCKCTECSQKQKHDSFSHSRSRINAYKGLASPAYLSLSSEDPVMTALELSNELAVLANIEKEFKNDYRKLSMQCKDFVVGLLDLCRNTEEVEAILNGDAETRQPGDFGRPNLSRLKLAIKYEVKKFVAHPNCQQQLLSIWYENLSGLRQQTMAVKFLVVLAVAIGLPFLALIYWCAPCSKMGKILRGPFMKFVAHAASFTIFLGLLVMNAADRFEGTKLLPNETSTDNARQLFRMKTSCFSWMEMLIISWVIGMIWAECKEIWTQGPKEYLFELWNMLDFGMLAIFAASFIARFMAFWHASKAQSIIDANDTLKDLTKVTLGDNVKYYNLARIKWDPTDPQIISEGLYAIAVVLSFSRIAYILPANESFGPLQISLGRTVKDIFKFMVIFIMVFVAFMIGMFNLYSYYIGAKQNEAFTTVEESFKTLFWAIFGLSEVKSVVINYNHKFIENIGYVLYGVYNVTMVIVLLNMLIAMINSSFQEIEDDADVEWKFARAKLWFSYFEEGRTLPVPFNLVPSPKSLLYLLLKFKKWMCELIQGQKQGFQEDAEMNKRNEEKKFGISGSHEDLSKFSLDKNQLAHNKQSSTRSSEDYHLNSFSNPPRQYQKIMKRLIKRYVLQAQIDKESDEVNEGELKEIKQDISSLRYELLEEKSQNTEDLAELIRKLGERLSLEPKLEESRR
Chain of Short transient receptor potential channel 4 (Mus musculus) (Q9QUQ5 whole entry, looked up): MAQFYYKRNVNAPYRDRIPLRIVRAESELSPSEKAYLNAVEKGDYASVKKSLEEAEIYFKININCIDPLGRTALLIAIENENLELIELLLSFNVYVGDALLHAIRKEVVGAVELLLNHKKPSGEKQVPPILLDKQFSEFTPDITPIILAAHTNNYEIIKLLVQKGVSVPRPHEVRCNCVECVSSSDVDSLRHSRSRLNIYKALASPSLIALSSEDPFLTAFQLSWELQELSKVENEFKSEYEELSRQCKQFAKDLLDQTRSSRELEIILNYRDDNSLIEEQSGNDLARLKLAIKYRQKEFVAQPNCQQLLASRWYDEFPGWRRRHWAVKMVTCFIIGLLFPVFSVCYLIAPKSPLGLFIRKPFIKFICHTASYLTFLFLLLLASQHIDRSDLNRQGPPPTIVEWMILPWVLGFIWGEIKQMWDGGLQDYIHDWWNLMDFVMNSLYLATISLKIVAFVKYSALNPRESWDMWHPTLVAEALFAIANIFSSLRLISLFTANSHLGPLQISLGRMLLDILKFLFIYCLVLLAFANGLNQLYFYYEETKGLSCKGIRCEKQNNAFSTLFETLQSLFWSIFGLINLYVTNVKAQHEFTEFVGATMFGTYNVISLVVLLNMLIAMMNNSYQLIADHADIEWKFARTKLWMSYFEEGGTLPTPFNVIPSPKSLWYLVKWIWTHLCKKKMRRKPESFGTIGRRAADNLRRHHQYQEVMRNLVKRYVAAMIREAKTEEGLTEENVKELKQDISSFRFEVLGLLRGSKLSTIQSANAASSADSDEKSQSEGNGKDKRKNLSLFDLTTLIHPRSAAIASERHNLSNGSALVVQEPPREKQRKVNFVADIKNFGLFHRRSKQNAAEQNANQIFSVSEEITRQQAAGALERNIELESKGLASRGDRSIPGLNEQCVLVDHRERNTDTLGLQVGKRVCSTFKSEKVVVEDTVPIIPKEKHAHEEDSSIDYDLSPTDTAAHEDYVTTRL

O=C(CSc1nnc(-c2ccccc2)o1)c1ccc2c(c1)OCCO2
outcome [1]: inactive | outcome [2]: inactive | outcome [3]: inactive | outcome [4]: inactive | outcome [5]: inactive | outcome [6]: inactive | outcome [7]: inactive | outcome [8]: inactive | outcome [9]: inactive | outcome [10]: inactive | outcome [11]: inactive | outcome [12]: inactive | outcome [13]: inactive | outcome [14]: inactive | outcome [15]: inactive | outcome [16]: inactive | outcome [17]: inactive

Cc1ccc(/C=C/C(=O)NC2CCCCCCC2)o1
outcome [1]: inactive | outcome [2]: inactive | outcome [3]: inactive | potentiation [4]: 16% (active) | outcome [5]: inactive | outcome [6]: inactive | outcome [7]: inactive | outcome [8]: inactive | outcome [9]: inactive | outcome [10]: inactive | outcome [11]: inactive | outcome [12]: inactive | outcome [13]: inactive | outcome [14]: inactive | potentiation [15]: 19.1% (active) | outcome [16]: inactive | outcome [17]: inactive

O=C(NCc1ccccc1)c1ccc(S(=O)(=O)Nc2cccc(C(F)(F)F)c2)cc1
outcome [1]: inactive | outcome [2]: inactive | outcome [3]: inactive | potentiation [4]: 46% (active) | outcome [5]: inactive | outcome [6]: inactive | outcome [7]: inactive | outcome [8]: inactive | outcome [9]: inactive | outcome [10]: inactive | outcome [11]: inactive | outcome [12]: inactive | outcome [13]: inactive | outcome [14]: inactive | potentiation [15]: 44.3% (active) | outcome [16]: inactive | outcome [17]: inactive

COc1ccc(C2C(O)C(c3c[nH]c4ccccc34)=NN2C(=O)CCl)cc1 (stereo not given)
outcome [1]: inactive | outcome [2]: inactive | outcome [3]: inactive | potentiation [4]: 36% (active) | outcome [5]: inactive | outcome [6]: inactive | outcome [7]: inactive | outcome [8]: inactive | outcome [9]: inactive | outcome [10]: inactive | outcome [11]: inactive | outcome [12]: inactive | outcome [13]: inactive | outcome [14]: inactive | potentiation [15]: 28.9% (active) | outcome [16]: inactive | outcome [17]: inactive

CC(=O)c1ccc(N2CCN(C(=O)C3CCN(S(=O)(=O)c4ccc5c(c4)CC(C)N5C(=O)C4CC4)CC3)CC2)cc1 (stereo not given)
outcome [1]: inactive | outcome [2]: inactive | outcome [3]: inactive | potentiation [4]: 9% (active) | outcome [5]: inactive | outcome [6]: inactive | outcome [7]: inactive | outcome [8]: inactive | outcome [9]: inactive | outcome [10]: inactive | outcome [11]: inactive | outcome [12]: inactive | outcome [13]: inactive | outcome [14]: inactive | potentiation [15]: 14.8% (active) | outcome [16]: inactive | outcome [17]: inactive

CC(C)CCNC(=O)CCC(=O)NNc1nc2ccccc2c2nc(-c3ccccc3)nn12
outcome [1]: inactive | outcome [2]: inactive | outcome [3]: inactive | outcome [4]: inactive | outcome [5]: inactive | outcome [6]: inactive | outcome [7]: inactive | outcome [8]: inactive | outcome [9]: inactive | outcome [10]: inactive | outcome [11]: inactive | outcome [12]: inactive | outcome [13]: inactive | outcome [14]: inactive | potentiation [15]: 70.8% (active) | outcome [16]: inactive | outcome [17]: inactive

Cc1ccc(C)c(N2CCN(CCCNC(=O)CCn3c(=O)c4cccn4c4cccnc43)CC2)c1
outcome [1]: inactive | outcome [2]: inactive | outcome [3]: inactive | outcome [4]: inactive | outcome [5]: inactive | outcome [6]: inactive | outcome [7]: inactive | outcome [8]: inactive | outcome [9]: inactive | outcome [10]: inactive | outcome [11]: inactive | outcome [12]: inactive | outcome [13]: inactive | outcome [14]: inactive | outcome [15]: inactive | outcome [16]: inactive | outcome [17]: inactive

COc1ccc(CNCC(O)(c2ccccc2)c2ccccc2)cc1OC
outcome [1]: inactive | outcome [2]: inactive | outcome [3]: inactive | outcome [4]: inactive | outcome [5]: inactive | outcome [6]: inactive | outcome [7]: inactive | outcome [8]: inactive | outcome [9]: inactive | outcome [10]: inactive | outcome [11]: inactive | outcome [12]: inactive | outcome [13]: inactive | outcome [14]: inactive | outcome [15]: inactive | outcome [16]: inactive | outcome [17]: inactive

O=Cc1c(N2CCCCC2)nc2ccccn2c1=O
outcome [1]: inactive | outcome [2]: inactive | outcome [3]: inactive | outcome [4]: inactive | outcome [5]: inactive | outcome [6]: inactive | outcome [7]: inactive | outcome [8]: inactive | outcome [9]: inactive | outcome [10]: inactive | outcome [11]: inactive | outcome [12]: inactive | outcome [13]: inactive | outcome [14]: inactive | outcome [15]: inactive | outcome [16]: inactive | outcome [17]: inactive

Fc1ccc(CN2C3=NCCCN3c3ccccc32)cc1
outcome [1]: inactive | outcome [2]: inactive | outcome [3]: inactive | outcome [4]: inactive | outcome [5]: inactive | outcome [6]: inactive | outcome [7]: inactive | outcome [8]: inactive | outcome [9]: inactive | outcome [10]: inactive | outcome [11]: inactive | outcome [12]: inactive | outcome [13]: inactive | outcome [14]: inactive | outcome [15]: inactive | outcome [16]: inactive | outcome [17]: inactive

O=C(N/N=C/c1ccccc1F)NC1CCCCC1
activation [1]: 85% (active) | outcome [2]: inactive | potentiation [3]: 12% (active) | potentiation [4]: 77% (active) | outcome [5]: inactive | outcome [6]: inactive | outcome [7]: inactive | outcome [8]: inactive | outcome [9]: inactive | outcome [10]: inactive | activation [11]: 36.5% (active) | outcome [12]: inactive | activation [13]: 17.8% (active) | outcome [14]: inactive | potentiation [15]: 107% (active) | outcome [16]: inactive | outcome [17]: inactive

CC(C)(C)c1ccccc1OCCCCCn1ccnc1
outcome [1]: inactive | outcome [2]: inactive | outcome [3]: inactive | outcome [4]: inactive | outcome [5]: inactive | outcome [6]: inactive | outcome [7]: inactive | outcome [8]: inactive | outcome [9]: inactive | outcome [10]: inactive | outcome [11]: inactive | outcome [12]: inactive | outcome [13]: inactive | outcome [14]: inactive | outcome [15]: inactive | outcome [16]: inactive | outcome [17]: inactive

CN(Cc1ccco1)C(=O)Cn1ncc2c([nH]c3ccccc32)c1=O
outcome [1]: inactive | outcome [2]: inactive | outcome [3]: inactive | potentiation [4]: 10% (active) | outcome [5]: inactive | outcome [6]: inactive | outcome [7]: inactive | outcome [8]: inactive | outcome [9]: inactive | outcome [10]: inactive | outcome [11]: inactive | outcome [12]: inactive | outcome [13]: inactive | outcome [14]: inactive | potentiation [15]: 61.1% (active) | outcome [16]: inactive | outcome [17]: inactive

CC(C)c1ccc(OCc2ccc(C(=O)N3CCCC3)o2)cc1
outcome [1]: inactive | outcome [2]: inactive | outcome [3]: inactive | potentiation [4]: 39% (active) | outcome [5]: inactive | outcome [6]: inactive | outcome [7]: inactive | outcome [8]: inactive | outcome [9]: inactive | outcome [10]: inactive | outcome [11]: inactive | outcome [12]: inactive | outcome [13]: inactive | outcome [14]: inactive | outcome [15]: inactive | outcome [16]: inactive | outcome [17]: inactive

COc1ccc(C(=O)Nc2ccccc2N2CCN(C(=O)c3ccccc3)CC2)cc1Br
outcome [1]: inactive | outcome [2]: inactive | outcome [3]: inactive | outcome [4]: inactive | inhibition [5]: 75% (active) | outcome [6]: inactive | outcome [7]: inactive | outcome [8]: inactive | outcome [9]: inactive | outcome [10]: inactive | outcome [11]: inactive | outcome [12]: inactive | outcome [13]: inactive | outcome [14]: inactive | outcome [15]: inactive | outcome [16]: inactive | outcome [17]: inactive
